# Pf apPOL inh = Pf-apPOL inhibitors, biochemical, fluorescence. 210,000 compounds, 0.25% hits. Recombinant Pf-apPOL, molecular beacon fluorescence, 1.5 h. Plasmodium falciparum apicoplast DNA polymerase (apPOL). inhibition, % at 10 µM
# mHTT CaM bind = mutant huntingtin-calmodulin interaction inhibitors – biochemical, AlphaScreen, primary screen. P42858. AlphaScreen His-mHTT/GST-CaM binding, luminescence. inhibition, % at 15 µM. 190,000 compounds, 3.6% hits. AID 1671202, 2021;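 further: 0% = both proteins with DMSO and 100% = one protein alone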
# An asterisk follows results filed as active; / = no result shown. This is one part of a sample in which hits are shown more often than they occur. No stated cut-off is given here; in the data, active means inhibition above about 50%; inactive means the rest.
SMILES,Pf apPOL inh,mHTT CaM bind
CN1CCOc2cc(C=C3C(=O)Nc4ccccc43)ccc21,-10,/
COc1ccc(C=C2Oc3cc(OC(=O)c4c(OC)cccc4OC)ccc3C2=O)c(OC)c1OC,-10,8
COc1ccc(C2=N/C(=C\c3ccccc3)C(=O)O2)c(Br)c1,-8,2
COc1ccc(OC)c(/C=C/c2ccc3cccc(O)c3n2)c1,2,36
C=CCN1C(=O)/C(=C/c2ccccc2O)SC1=Nc1ccccc1,-6,49
N#CC1=C(N)Oc2c(C=Nc3ccccc3)ccc(O)c2C1c1ccccc1[N+](=O)[O-] (stereo unspecified),-10,100*
CC(C)Cc1nc(SCC(=O)Nc2ccc(S(N)(=O)=O)cc2)n[nH]1,62*,-5
O=C1Nc2ccc(Br)cc2/C1=C/C1CC=CCC1 (stereo unspecified),4,51*
CCOc1ccc(NC(=O)c2cc(Cl)ccc2Cl)c([N+](=O)[O-])c1,-24,6
Cc1ccc([N+](=O)[O-])cc1NC(=O)c1cnccn1,2,3
CC1=CC(=O)C(C(C)C)=CC1=NC(=O)c1ccc(C)cc1,-1,60*
O=C(Cn1c(=O)n(-c2cc(F)ccc2F)c(=O)c2sccc21)NCc1ccccc1,-5,-3
COc1ccccc1C=CC=C1Oc2cc(OC(=O)N3CCOCC3)ccc2C1=O,-5,43
O=c1c2c3c(sc2nc2c4ccccc4cnn12)CCCCC3,-1,23
O=C(NCc1cnccn1)c1ccc(N2CCNC(c3ccccc3)C2)nc1 (stereo unspecified),-9,29
C=C1CCN([C@@H](CC(C)C)C(=O)Nc2nc3ccc(Cl)cc3s2)S(=O)(=O)c2ccccc21,-4,94*
Cc1ccc(N2CCN(C(=O)c3ccccc3)C(C)C2=O)cc1C (stereo unspecified),-8,-5
O=C(C=Cc1ccc2c(c1)OCO2)N1C2CCC1COC2,-1,1
O=C(c1ccc([N+](=O)[O-])cc1)N1N=C(C(F)(F)F)CC1(O)c1ccncc1 (stereo unspecified),-6,26
CC1(C)CC(=O)C2=C(C1)N(c1ccc(Cl)cc1)C(N)=C(C#N)C2c1ccc2c(c1)OCO2 (stereo unspecified),-5,12
CNC(=O)N1CCCC(c2cccc(C(=O)N3CCN(c4cc(C)ccc4C)CC3)c2)C1 (stereo unspecified),-6,80*
CC1CN(C(=O)NCc2ccccc2)CC1c1nc(-c2ccncc2)no1 (stereo unspecified),2,5
O=C(C1CCN(c2ncccc2-c2nc(-c3cccc(F)c3)no2)CC1)N1CCOCC1,-4,30
O=C(Nc1cc(F)ccc1F)C1CCN(c2ncnc3c2nc2n3CCCCC2)CC1,-3,1
O=[N+]([O-])C1=Cc2cc(Br)cc(Br)c2OC1c1ccc2c(c1)OCO2 (stereo unspecified),-5,84*
SMILES,Pf apPOL inh,mHTT CaM bind
O=C(Nc1nc2c(s1)CN(C(=O)c1ccc(=O)[nH]n1)CC2)c1cccs1,5,-9
Cc1cccc(NC(=O)N2CCC(N3CCN(Cc4ccccc4)C3=O)CC2)c1C,-4,100*
CC(C)c1ccc(NC(=O)C(c2ccccc2)N(C)C(=O)c2cnccn2)cc1 (stereo unspecified),-1,20
COc1ccccc1C(Nc1cc(C)ccn1)c1ccc2cccnc2c1O (stereo unspecified),-8,99*
O=C(c1ccccc1)c1cc(Cl)cc2c1NC(C(=O)O)C1CC=CC21 (stereo unspecified),-1,6
COc1ccc(-c2csc(Nc3ccc(N(C)C)cc3)n2)cc1,6,89*
CCN(CC)c1ncc2c(n1)CCC(C(=O)NCc1ccc(F)cc1Cl)C2 (stereo unspecified),-5,-9
O=C(Nc1ccc(Oc2ccc(OC(F)(F)F)cc2)cc1)c1ccccc1O,-11,/
Cn1c(C2CCC(CNC(=O)CSc3ncccn3)CC2)nc2ccccc21 (stereo unspecified),-11,-14
CCc1ccc(C2CC(c3ccc(Br)cc3)Nc3nnnn32)cc1 (stereo unspecified),7,10
O=[N+]([O-])c1cc(CN2CCCCC2)c2cccnc2c1O,0,100*
c1ccc(-c2ccc(-c3ccccn3)nn2)nc1,/,100*
CC(C)C1C(=O)N(Cc2cn(CCC3OCCCO3)nn2)CCS(=O)(=O)N1Cc1ccc(-c2ccncc2)cc1 (stereo unspecified),-7,17
Cc1nc2c(C(=O)NCCc3ccccc3)cnn2c(C)c1Cc1ccccc1Cl,-7,-3
CCOC(=O)CC(=O)CSC1=NS(=O)(=O)c2cc(Cl)ccc2N1,4,-7
CCC(C)n1c(=N)c(S(=O)(=O)c2ccc(C)cc2)cc2c(=O)n3cccc(C)c3nc21 (stereo unspecified),-5,4
CN(C)c1ccc(C=NN)cc1,4,/
Cc1cccc(NC(=O)C2CCN(c3c(C#N)cnc4ccccc34)CC2)c1C,8,-6
Cc1ccc(N2C(=O)CSC2c2ccc([N+](=O)[O-])cc2)cc1 (stereo unspecified),0,8
CCCc1cc(-c2[nH]ncc2-c2ccc3c(c2)OCCCO3)c(O)cc1OC,-7,76*
O=C(NC(Nc1ccccc1)C(Cl)(Cl)Cl)c1ccc(Cl)cc1 (stereo unspecified),-2,16
O=S(=O)(NCc1ccc(F)cc1)c1ccc2nc(-c3ccccc3)[nH]c2c1,-6,3
CCOc1ccc2ncc(C#N)c(N3CCC(C(=O)Nc4cccc(F)c4)CC3)c2c1,1,6
COc1cc(O)c(C(CCN2CCCC(C)C2)c2ccc3c(c2)OCO3)c(OC)c1 (stereo unspecified),7,33

# Assay outcomes as filed in PubChem.
